Some test systems named below: RPMI-8226 leukemia; OVCAR-8 ovarian; OVCAR-5 ovarian; OVCAR-4 ovarian; SK-OV-3 ovarian; IGROV1 ovarian; OVCAR-3 ovarian; HS 578T breast; NCI/ADR-RES ovarian; T-47D breast.
What all share (experiment): NCI-60 one-dose screen, 48 h (100 = growth as untreated, 0 = no growth, -100 = all killed)
What all share (settings): 10 µM unless noted

This is part of a sample that, as a whole, favours compounds with a hit. Of some 83,000 tested, about 20% had one in any assay.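 Each cell line was grown in a 96-well plate and treated with one concentration of compound for 48 hours. Values below 10 were considered active.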 Unmarked numbers belong to inactive results. Active and inactive are the calls of the source.

In the case of `O=C1c2ccccc2C(=O)c2c1ccc1[nH]c(CCl)nc21`, the growth with RPMI-8226 leukemia is -40.3% (active); in the assay on OVCAR-8 ovarian, 20.1%; in the assay with OVCAR-5 ovarian, 70.4%; with OVCAR-4 ovarian it was -20.4% (active); with SK-OV-3 ovarian, 37.6%; in the assay with IGROV1 ovarian it was 15.2%. The growth with OVCAR-3 ovarian is -35.9% (active); in the assay on HS 578T breast it was 18.2%; in the assay on NCI/ADR-RES ovarian it was 34.5%; with T-47D breast, -21.5% (active).

Consider `CC[C@]1(O)C[C@@H]2CN(CCc3c([nH]c4ccccc34)[C@@](C(=O)OC)(c3cc4c(cc3OC)N(C)[C@H]3[C@@](O)(C(=O)OC)[C@H](OC(=O)CCCBr)[C@]5(CC)C=CCN6CC[C@]43[C@@H]65)C2)C1`, for which the growth in the assay with RPMI-8226 leukemia was 6.27% (active); in the assay with OVCAR-8 ovarian, 19.4%; in the assay with OVCAR-5 ovarian, 24.9%; in the assay on OVCAR-4 ovarian, 35.3%; in the assay on SK-OV-3 ovarian, 30.8%; with IGROV1 ovarian, 11.2%. The growth in the assay on OVCAR-3 ovarian was -1.93% (active); in the assay on HS 578T breast it was 8.92% (active); with NCI/ADR-RES ovarian it was 13.8%; with T-47D breast, 74.2%.

For the compound `COc1cc(NC(=O)CCSc2nc3ccccc3c(=O)n2CCc2ccccn2)cc(OC)c1OC`, the growth with RPMI-8226 leukemia is 79%; in the assay with OVCAR-8 ovarian, 79.1%; with OVCAR-5 ovarian it was 89.4%; in the assay on OVCAR-4 ovarian, 46.6%; with SK-OV-3 ovarian it was 78.9%; in the assay on IGROV1 ovarian it was 99.8%. Further, the growth with OVCAR-3 ovarian is 110%; with HS 578T breast it was 89.2%; in the assay on NCI/ADR-RES ovarian, 89.4%; in the assay with T-47D breast, 69.7%.

In the case of `Cc1nn(-c2nc3ccccc3[nH]2)c2c1C(c1ccc(OCC(N)=O)cc1)CC(=O)N2` (stereo not given), the growth with RPMI-8226 leukemia was 126%; with OVCAR-8 ovarian, 107%; in the assay with OVCAR-5 ovarian, 102%; in the assay on OVCAR-4 ovarian, 108%; in the assay on SK-OV-3 ovarian, 106%; with IGROV1 ovarian, 109%. The growth is 111% in the assay on OVCAR-3 ovarian, 95% with HS 578T breast, 109% with NCI/ADR-RES ovarian and 90.8% in the assay with T-47D breast.

`OC(c1ccccc1)c1nnc(SCc2ccccc2)n1Cc1ccccc1` (stereo not given): the growth in the assay with RPMI-8226 leukemia was 72.5%; in the assay on OVCAR-8 ovarian, 98.8%; in the assay with OVCAR-5 ovarian, 92.8%; in the assay on OVCAR-4 ovarian it was 81.6%; with SK-OV-3 ovarian, 90%; in the assay with IGROV1 ovarian, 93.7%. For the same compound, the growth was 103% with OVCAR-3 ovarian, 94% in the assay with HS 578T breast, 92.8% in the assay on NCI/ADR-RES ovarian and 85.2% in the assay on T-47D breast.

Turning to `Cc1cc(OC(=O)c2ccc([N+](=O)[O-])cc2)nc2[nH]c(=O)sc12`, the growth in the assay on RPMI-8226 leukemia is 99.8%; with OVCAR-8 ovarian it was 102%; in the assay with OVCAR-5 ovarian it was 105%; in the assay on OVCAR-4 ovarian, 98.7%; in the assay on SK-OV-3 ovarian, 115%; in the assay on IGROV1 ovarian, 96.9%. In addition, the growth in the assay with OVCAR-3 ovarian is 108%; in the assay on HS 578T breast, 95.7%; in the assay with NCI/ADR-RES ovarian, 104%; with T-47D breast, 99.7%.

With `COc1ccc(/C=C2\SC(=Nc3ccccc3)NC2=O)cc1`, the growth in the assay on RPMI-8226 leukemia is -50.9% (active); in the assay on OVCAR-8 ovarian, -81.2% (active); in the assay with OVCAR-5 ovarian it was -77.8% (active); in the assay on OVCAR-4 ovarian it was -49.4% (active); with SK-OV-3 ovarian, -54.1% (active); in the assay on IGROV1 ovarian, -78.2% (active). For the same compound, the growth is -69.4% (active) in the assay on OVCAR-3 ovarian, -47.5% (active) with HS 578T breast, -8.71% (active) in the assay on NCI/ADR-RES ovarian and -72.8% (active) in the assay on T-47D breast.

Take `Cc1ccc(NCCNCC(O)CO)c2c(=O)c3ccccc3sc12` (stereo not given): the growth with RPMI-8226 leukemia is 34.6%; with OVCAR-8 ovarian, 14.2%; with OVCAR-5 ovarian, 46.8%; in the assay on OVCAR-4 ovarian, 34.7%; with SK-OV-3 ovarian it was 31.8%; in the assay with IGROV1 ovarian, 24.3%. For the same compound, the growth in the assay with OVCAR-3 ovarian was 29.9%; in the assay with HS 578T breast it was 33.1%; in the assay on NCI/ADR-RES ovarian, 26.8%; with T-47D breast, 53.8%.

Take `O=C(Nc1ccc(Cl)cc1F)c1cc(Br)ccc1O`: the growth in the assay on RPMI-8226 leukemia was -13.5% (active); with OVCAR-8 ovarian, 9.53% (active); with OVCAR-5 ovarian, 22%; in the assay on OVCAR-4 ovarian it was 14.4%; in the assay on SK-OV-3 ovarian, -0.537% (active); with IGROV1 ovarian, 19.5%. In addition, the growth is 9.61% (active) in the assay with OVCAR-3 ovarian, 1.54% (active) with HS 578T breast, 7.03% (active) in the assay with NCI/ADR-RES ovarian and -14% (active) in the assay with T-47D breast.

For `CCCCCCc1cc2cc(-c3nc4ccccc4[nH]3)c(=Nc3ccccc3C)oc2cc1O`, the growth was -20.2% (active) in the assay with RPMI-8226 leukemia; 55.8% in the assay on OVCAR-8 ovarian; 57.7% with OVCAR-5 ovarian; 39.4% with OVCAR-4 ovarian; 67% in the assay with SK-OV-3 ovarian; 39.5% in the assay on IGROV1 ovarian. The growth in the assay on OVCAR-3 ovarian was 41.9%; in the assay with HS 578T breast, 68.8%; with NCI/ADR-RES ovarian it was 49.9%; in the assay with T-47D breast it was 29%.

Consider `COc1ccc(/C=C/C(=O)c2c(C)nc3ccccc3c2/C=C/c2ccccc2)cc1O`, for which the growth is 25.6% in the assay with RPMI-8226 leukemia; 30.9% in the assay on OVCAR-8 ovarian; 17.2% in the assay on OVCAR-5 ovarian; 61.9% in the assay with OVCAR-4 ovarian; 71.7% in the assay with SK-OV-3 ovarian; 34.7% in the assay with IGROV1 ovarian. For the same compound, the growth was 13.6% in the assay with OVCAR-3 ovarian, 37.5% with HS 578T breast, 17.7% in the assay on NCI/ADR-RES ovarian and 39.6% in the assay with T-47D breast.

For `O=C(Nc1ccc(Br)cc1F)c1cc(F)ccc1O`, the growth is -28.9% (active) with RPMI-8226 leukemia; 8.95% (active) with OVCAR-8 ovarian; 25.3% in the assay on OVCAR-5 ovarian; 12.4% with OVCAR-4 ovarian; 1.4% (active) with SK-OV-3 ovarian; 19.2% in the assay with IGROV1 ovarian. In addition, the growth in the assay on OVCAR-3 ovarian is 9.86% (active); in the assay on HS 578T breast it was 1.14% (active); in the assay on NCI/ADR-RES ovarian it was 9.89% (active); in the assay with T-47D breast, -3.86% (active).

`Cc1ccc(F)cc1NC(=O)c1cc(Cl)ccc1Nc1ccccc1`: the growth is 32.2% with RPMI-8226 leukemia; 27.3% in the assay on OVCAR-8 ovarian; 70.2% in the assay on OVCAR-5 ovarian; 51.6% in the assay with OVCAR-4 ovarian; 82.8% in the assay on SK-OV-3 ovarian; 71% in the assay with IGROV1 ovarian. In addition, the growth in the assay on OVCAR-3 ovarian is 53.4%; with HS 578T breast, 90.4%; in the assay with NCI/ADR-RES ovarian, 40.1%; in the assay with T-47D breast, 37.1%.

The record behind these values is PubChem BioAssay (NCI).
